# According to ChEMBL document CHEMBL1961873, “Compounds: GSK PKIS; Assays: Nanosyn kinase panel” (2012):
# Where “and” joins values, the source holds several entries; their conditions need not be identical. Equal values may be shown once.
# Assays:
# [1] = target: Serine/threonine-protein kinase pim-2 (Homo sapiens) (UniProt Q9P1W9); settings: at 1 µM;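 further: each value is a mean of the inhibition measurements against the kinase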
# [2] = target: Serine/threonine-protein kinase pim-3 (Homo sapiens) (UniProt Q86V86); settings: at 0.1 µM
# [3] = target: Serine/threonine-protein kinase pim-3 (Homo sapiens) (UniProt Q86V86); settings: at 1 µM
# [4] = target: T1, MAP kinase-activated protein kinase 5 (Homo sapiens) (UniProt Q8IW41); settings: at 0.1 µM
# T1 sequence (whole entry): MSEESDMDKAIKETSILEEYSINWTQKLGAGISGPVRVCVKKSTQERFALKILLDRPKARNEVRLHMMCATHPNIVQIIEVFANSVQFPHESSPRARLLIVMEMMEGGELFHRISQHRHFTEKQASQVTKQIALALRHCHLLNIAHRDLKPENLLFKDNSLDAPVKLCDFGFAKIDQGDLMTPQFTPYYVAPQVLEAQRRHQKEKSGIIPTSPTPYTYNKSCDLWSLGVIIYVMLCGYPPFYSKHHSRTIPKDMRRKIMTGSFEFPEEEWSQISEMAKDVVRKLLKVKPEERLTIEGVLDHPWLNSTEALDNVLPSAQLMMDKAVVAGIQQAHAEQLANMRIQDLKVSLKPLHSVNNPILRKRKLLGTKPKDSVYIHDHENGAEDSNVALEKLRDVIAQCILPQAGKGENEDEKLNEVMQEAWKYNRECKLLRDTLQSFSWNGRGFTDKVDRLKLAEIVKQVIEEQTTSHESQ
# [5] = target: T1, MAP kinase-activated protein kinase 5 (Homo sapiens); settings: at 1 µM
# [6] = target: Serine/threonine-protein kinase SIK1 (Homo sapiens) (UniProt P57059); settings: at 0.1 µM
# Serine/threonine-protein kinase SIK1 (Homo sapiens), sequence (P57059 whole entry): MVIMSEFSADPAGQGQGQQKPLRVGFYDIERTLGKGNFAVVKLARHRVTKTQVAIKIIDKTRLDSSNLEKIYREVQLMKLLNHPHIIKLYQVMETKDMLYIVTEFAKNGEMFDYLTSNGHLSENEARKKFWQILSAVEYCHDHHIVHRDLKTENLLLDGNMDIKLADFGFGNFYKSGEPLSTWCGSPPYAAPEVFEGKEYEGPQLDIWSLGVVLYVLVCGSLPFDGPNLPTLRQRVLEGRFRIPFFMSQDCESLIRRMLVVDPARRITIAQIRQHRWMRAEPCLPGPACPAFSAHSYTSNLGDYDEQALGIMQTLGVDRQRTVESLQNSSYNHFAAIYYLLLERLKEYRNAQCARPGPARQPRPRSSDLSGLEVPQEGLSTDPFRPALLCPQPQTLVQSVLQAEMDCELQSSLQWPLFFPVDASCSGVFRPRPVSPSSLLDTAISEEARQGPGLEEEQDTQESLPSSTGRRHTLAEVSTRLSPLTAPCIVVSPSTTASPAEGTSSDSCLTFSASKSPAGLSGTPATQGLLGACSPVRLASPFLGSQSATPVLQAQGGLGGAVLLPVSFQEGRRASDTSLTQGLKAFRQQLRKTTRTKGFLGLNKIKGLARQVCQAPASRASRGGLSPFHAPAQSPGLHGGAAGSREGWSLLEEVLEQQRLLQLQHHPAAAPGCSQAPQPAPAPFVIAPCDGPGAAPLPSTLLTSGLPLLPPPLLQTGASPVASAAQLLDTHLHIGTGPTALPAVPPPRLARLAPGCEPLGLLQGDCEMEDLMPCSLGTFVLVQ
# [7] = target: Serine/threonine-protein kinase SIK1 (Homo sapiens) (UniProt P57059); settings: at 1 µM
# [8] = target: Serine/threonine-protein kinase SIK2 (Homo sapiens) (UniProt Q9H0K1); settings: at 0.1 µM
# Serine/threonine-protein kinase SIK2 (Homo sapiens), sequence (Q9H0K1 whole entry, looked up): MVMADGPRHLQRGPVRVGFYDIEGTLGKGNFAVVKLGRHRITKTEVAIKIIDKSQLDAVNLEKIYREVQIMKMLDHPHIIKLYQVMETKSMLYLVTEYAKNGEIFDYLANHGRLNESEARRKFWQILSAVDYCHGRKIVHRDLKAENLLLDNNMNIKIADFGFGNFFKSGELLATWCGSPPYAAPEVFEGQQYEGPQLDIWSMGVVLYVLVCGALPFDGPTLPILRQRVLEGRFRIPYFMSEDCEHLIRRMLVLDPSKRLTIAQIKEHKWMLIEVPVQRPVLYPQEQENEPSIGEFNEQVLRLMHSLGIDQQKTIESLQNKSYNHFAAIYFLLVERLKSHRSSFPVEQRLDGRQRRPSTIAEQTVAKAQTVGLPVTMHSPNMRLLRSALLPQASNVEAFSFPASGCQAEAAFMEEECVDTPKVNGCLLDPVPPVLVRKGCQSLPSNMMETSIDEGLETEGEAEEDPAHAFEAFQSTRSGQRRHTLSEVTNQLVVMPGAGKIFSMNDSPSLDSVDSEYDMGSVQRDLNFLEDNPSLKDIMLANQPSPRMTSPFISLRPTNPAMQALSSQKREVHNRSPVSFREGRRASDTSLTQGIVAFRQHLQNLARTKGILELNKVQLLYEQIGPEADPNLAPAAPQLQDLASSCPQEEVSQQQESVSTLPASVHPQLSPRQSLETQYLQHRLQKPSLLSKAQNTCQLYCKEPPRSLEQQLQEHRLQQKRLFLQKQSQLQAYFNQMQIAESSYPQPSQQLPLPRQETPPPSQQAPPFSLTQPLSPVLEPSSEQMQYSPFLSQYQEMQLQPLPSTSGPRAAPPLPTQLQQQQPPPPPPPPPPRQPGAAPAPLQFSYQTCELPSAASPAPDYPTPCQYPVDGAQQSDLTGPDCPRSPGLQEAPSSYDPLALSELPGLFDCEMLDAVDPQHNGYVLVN
# [9] = target: Serine/threonine-protein kinase SIK2 (Homo sapiens) (UniProt Q9H0K1); settings: at 1 µM
# [10] = target: T2, Serine/threonine-protein kinase TBK1 (Homo sapiens) (UniProt Q9UHD2); settings: at 0.1 µM
# T2 sequence (whole entry): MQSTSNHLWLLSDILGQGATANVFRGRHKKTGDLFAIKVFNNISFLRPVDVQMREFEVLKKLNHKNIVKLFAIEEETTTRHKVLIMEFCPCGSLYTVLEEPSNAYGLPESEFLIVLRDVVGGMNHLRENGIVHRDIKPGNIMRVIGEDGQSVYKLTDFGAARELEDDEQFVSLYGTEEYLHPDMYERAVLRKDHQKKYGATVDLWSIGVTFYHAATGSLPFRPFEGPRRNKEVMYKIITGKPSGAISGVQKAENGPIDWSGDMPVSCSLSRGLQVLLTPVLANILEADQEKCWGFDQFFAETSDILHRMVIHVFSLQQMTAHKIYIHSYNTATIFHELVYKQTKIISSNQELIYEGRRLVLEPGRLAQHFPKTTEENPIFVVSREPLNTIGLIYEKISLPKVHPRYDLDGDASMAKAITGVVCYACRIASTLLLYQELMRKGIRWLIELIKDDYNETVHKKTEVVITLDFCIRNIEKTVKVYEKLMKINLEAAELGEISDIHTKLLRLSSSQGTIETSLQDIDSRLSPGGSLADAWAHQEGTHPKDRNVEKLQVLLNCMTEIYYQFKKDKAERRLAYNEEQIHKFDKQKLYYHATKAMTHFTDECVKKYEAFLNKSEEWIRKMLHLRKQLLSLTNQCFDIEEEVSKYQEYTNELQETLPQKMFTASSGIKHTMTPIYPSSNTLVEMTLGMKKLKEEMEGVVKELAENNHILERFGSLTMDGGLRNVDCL
# [11] = target: T2, Serine/threonine-protein kinase TBK1 (Homo sapiens); settings: at 1 µM
# [12] = target: T3, Testis-specific serine/threonine-protein kinase 1 (Homo sapiens) (UniProt Q9BXA7); settings: at 0.1 µM
# T3 sequence (whole entry): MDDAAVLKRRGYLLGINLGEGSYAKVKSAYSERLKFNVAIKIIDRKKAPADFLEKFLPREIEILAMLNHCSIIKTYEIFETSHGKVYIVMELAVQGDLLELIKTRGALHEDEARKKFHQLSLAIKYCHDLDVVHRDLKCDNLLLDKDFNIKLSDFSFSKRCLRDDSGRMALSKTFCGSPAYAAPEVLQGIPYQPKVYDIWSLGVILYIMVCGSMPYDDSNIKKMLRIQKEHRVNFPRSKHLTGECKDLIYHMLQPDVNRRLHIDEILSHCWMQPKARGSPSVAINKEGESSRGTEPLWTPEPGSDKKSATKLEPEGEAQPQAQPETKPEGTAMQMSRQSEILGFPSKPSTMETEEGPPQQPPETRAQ
# [13] = target: T3, Testis-specific serine/threonine-protein kinase 1 (Homo sapiens); settings: at 1 µM
# [14] = target: T4, Testis-specific serine/threonine-protein kinase 2 (Homo sapiens) (UniProt Q96PF2); settings: at 0.1 µM
# T4 sequence (whole entry): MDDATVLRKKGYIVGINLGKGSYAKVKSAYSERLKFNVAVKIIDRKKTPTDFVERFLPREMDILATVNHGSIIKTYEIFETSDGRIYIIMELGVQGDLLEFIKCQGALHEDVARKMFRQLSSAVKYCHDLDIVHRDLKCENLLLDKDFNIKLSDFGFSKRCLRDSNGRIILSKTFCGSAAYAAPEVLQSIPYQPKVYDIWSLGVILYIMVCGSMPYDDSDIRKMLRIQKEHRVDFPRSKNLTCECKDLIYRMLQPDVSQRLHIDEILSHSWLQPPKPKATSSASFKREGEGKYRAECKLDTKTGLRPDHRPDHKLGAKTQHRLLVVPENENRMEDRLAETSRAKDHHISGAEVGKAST
# [15] = target: T4, Testis-specific serine/threonine-protein kinase 2 (Homo sapiens); settings: at 1 µM
# [16] = target: Casein kinase I isoform alpha (Homo sapiens) (UniProt P48729); settings: at 0.1 µM
# Casein kinase I isoform alpha (Homo sapiens), sequence (P48729 2-337 limits assumed): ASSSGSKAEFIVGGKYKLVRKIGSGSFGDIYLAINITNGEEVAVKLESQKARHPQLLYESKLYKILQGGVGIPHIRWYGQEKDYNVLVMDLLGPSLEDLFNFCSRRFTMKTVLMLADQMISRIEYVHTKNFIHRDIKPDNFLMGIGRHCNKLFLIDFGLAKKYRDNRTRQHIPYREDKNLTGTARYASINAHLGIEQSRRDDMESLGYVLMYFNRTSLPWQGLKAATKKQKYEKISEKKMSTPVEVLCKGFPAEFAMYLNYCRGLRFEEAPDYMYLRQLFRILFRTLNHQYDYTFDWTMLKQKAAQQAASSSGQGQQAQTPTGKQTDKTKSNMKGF
# [17] = target: Casein kinase I isoform alpha (Homo sapiens) (UniProt P48729); settings: at 1 µM
# [18] = target: Casein kinase I isoform gamma-1 (Homo sapiens) (UniProt Q9HCP0); settings: at 0.1 µM
# Casein kinase I isoform gamma-1 (Homo sapiens), sequence (Q9HCP0 whole entry, looked up, canonical isoform): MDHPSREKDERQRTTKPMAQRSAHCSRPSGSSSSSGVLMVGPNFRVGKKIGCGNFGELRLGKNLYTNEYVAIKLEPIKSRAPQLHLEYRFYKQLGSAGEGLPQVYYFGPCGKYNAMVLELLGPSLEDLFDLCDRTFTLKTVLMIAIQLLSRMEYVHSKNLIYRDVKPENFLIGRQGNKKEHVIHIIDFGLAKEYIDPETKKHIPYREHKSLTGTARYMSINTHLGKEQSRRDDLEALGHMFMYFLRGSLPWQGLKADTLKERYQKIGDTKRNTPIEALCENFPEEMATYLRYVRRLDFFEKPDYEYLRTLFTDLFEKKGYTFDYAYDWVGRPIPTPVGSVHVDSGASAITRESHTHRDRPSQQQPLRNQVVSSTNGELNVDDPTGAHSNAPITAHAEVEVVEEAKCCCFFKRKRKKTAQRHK
# [19] = target: Casein kinase I isoform gamma-1 (Homo sapiens) (UniProt Q9HCP0); settings: at 1 µM
# [20] = target: Casein kinase I isoform gamma-2 (Homo sapiens) (UniProt P78368); settings: at 0.1 µM;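 further: values are mean inhibition figures reported as part of the GSK PKIS dataset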
# Casein kinase I isoform gamma-2 (Homo sapiens), sequence (P78368 whole entry, looked up, canonical isoform): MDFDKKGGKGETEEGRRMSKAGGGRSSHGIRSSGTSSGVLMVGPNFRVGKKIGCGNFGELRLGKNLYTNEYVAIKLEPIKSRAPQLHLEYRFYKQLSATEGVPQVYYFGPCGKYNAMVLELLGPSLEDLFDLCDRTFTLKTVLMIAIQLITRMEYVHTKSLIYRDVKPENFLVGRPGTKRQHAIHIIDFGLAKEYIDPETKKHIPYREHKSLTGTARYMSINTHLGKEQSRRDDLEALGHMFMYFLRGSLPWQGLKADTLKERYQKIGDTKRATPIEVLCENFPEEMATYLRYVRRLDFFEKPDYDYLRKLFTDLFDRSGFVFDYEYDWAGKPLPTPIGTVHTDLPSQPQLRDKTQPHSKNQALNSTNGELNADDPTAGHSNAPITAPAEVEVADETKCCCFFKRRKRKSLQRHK
# Serine/threonine-protein kinase pim-2 (Homo sapiens), sequence (Q9P1W9 whole entry, looked up): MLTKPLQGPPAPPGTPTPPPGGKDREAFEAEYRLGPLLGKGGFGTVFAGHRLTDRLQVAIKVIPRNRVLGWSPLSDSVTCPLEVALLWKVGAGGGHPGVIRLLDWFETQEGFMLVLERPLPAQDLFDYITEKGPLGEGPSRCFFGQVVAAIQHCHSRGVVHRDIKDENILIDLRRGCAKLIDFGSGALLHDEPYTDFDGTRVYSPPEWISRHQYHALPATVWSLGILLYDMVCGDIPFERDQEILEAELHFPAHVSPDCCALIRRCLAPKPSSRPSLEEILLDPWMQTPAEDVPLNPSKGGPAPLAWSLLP
Structure (SMILES),inhibition [1],inhibition [2],inhibition [3],inhibition [4],inhibition [5],inhibition [6],inhibition [7],inhibition [8],inhibition [9],inhibition [10],inhibition [11],inhibition [12],inhibition [13],inhibition [14],inhibition [15],inhibition [16],inhibition [17],inhibition [18],inhibition [19],inhibition [20]
NS(=O)(=O)c1ccc(N/N=C2\C(=O)Nc3cccc(CCc4ccncc4)c32)cc1,0.64%,0.22%,0.75%,0.36%,0.28%,1.17%,2.64%,2.91%,-0.94%,1.99%,4.17%,2.49%,1.9%,0.54%,1.32%,1.84%,-0.19%,0.44%,0.85%,0.15%
CN1CCC(C(=O)Nc2n[nH]c3nc(-c4ccc(O)cc4)c(Br)cc23)CC1,14.5% and 16.5%,8.95% and 8.97%,48.5% and 44.8%,1.61% and 0.79%,3.66% and 0.86%,3.1% and 1.53%,9.27% and 8.23%,7.89% and -2.04%,9.87% and 5.33%,4.48% and 3.27%,6.1% and 2.08%,5.11% and 0.23%,7.56% and 2.61%,3.45% and 1.03%,5.78% and 1.94%,2.56% and 1.97%,5.54% and 3%,0.95% and 1.75%,4.18% and 2.3%,1.05% and 1.85%
NS(=O)(=O)c1cccc(N/C=C2\C(=O)Nc3ccccc32)c1,0.69%,-0.71%,-2.38%,1.17%,1.53%,5.29%,10.8%,-0.72%,11.3%,3.79%,14.4%,4.45%,4.78%,1.7%,1.39%,8.16%,21.6%,4.71%,10.6%,3.71%
Fc1ccc(Nc2nccc(-c3c(-c4ccc(C(F)(F)F)cc4)nn4ncccc34)n2)cc1F,5.02%,-0.88%,-1%,0.6%,-0.23%,5.43%,3.1%,3.76%,2.08%,-0.07%,5.12%,2.94%,0.83%,0.43%,-1.83%,8.3%,5.37%,3.69%,4.68%,1.53%
COc1ccc(Nc2ncc(-c3ccccc3)o2)cc1OC,1.95%,0.89%,1.57%,-0.17%,-1.05%,2.55%,28.9%,1.69%,39%,-0.12%,10.7%,0.54%,1.75%,0.12%,0.02%,3.39%,6.61%,0.83%,3.24%,0.28%
COc1cc(N2CCN(C(C)C)CC2)ccc1Nc1nc(Nc2cccc3ncccc23)c2cc[nH]c2n1,0.36%,-0.71%,0.17%,0.21%,-0.62%,-2.95%,0.48%,-4.22%,3.12%,-0.11%,0.59%,5.22%,31.2%,0.31%,11.3%,-0.03%,2.43%,-1.03%,-0.55%,-1.25%
COC(=O)Nc1nc2ccc(Oc3ccc(NC(=O)Nc4cc(C(F)(F)F)ccc4F)cc3)cc2s1,0.12%,0.39%,0.5%,0.07%,-0.36%,-0.78%,0.54%,0.97%,-6.65%,-0.35%,-0.01%,0.44%,1.02%,-1.47%,0.19%,-1.12%,3.01%,-0.2%,-0.02%,-0.36%
CNC(=O)c1ncccc1Nc1nc(Nc2cc3c(cc2OC)CCCN3C(=O)CN(C)C)nc2[nH]ccc12,5.43%,2.42%,22.6%,0.95%,0.65%,4.63%,6.54%,3.05%,0.1%,5.66%,26.1%,85.5%,93.9%,31%,73.2%,1.15%,6.71%,4.96%,8.09%,2.28%
CN(C)CCNC(=O)Nc1ccc(N(C)c2ccnc(Nc3ccc(CS(C)(=O)=O)cc3)n2)cc1,2.68%,-0.48%,-1.2%,1.02%,0.33%,5.41%,31.9%,8.68%,13.6%,2.12%,5.74%,2.28%,5.73%,0.57%,-1.45%,2.02%,5.94%,3.74%,4.96%,4.73%
COC(=O)Nc1nc2cc(Oc3ccc(NC(=O)Nc4ccccc4)cc3)ccc2[nH]1,0.64%,-0.27%,0.79%,1.73%,2.59%,1.17%,7.79%,1.28%,9.23%,-0.2%,2.25%,3.86%,4.03%,2.21%,4.11%,0.93%,2.7%,2.12%,2.12%,2.17%
Cc1nnc(-c2cccc(-c3ccc(C(=O)NCC4CC4)cc3)c2)o1,1.27%,1.21%,5.19%,2.14%,4.28%,7.04%,10.7%,12.9%,5.76%,2.51%,6.92%,4.11%,5.87%,2.89%,3.75%,1.99%,5.86%,4.47%,4.29%,2.71%
c1cnn2ncc(-c3ccnc(NCCCN4CCOCC4)n3)c2c1,-1.06%,-0.56%,-0.85%,1.09%,1.07%,3.47%,6.56%,3.35%,2.87%,0.82%,1.95%,3.58%,2.58%,2.3%,1.85%,2.74%,16.4%,3.57%,4.83%,3.07%
CCS(=O)(=O)c1ccc(OC)c(Nc2ncc(-c3cccc(C(C)=O)c3)o2)c1,-0.01%,0.38%,4.79%,1.84%,2%,6.02%,15.1%,3.14%,14%,0.54%,5.54%,2.02%,5.38%,3.72%,1.57%,0.47%,2.36%,2.26%,2.79%,2.75%
